Where “and” joins values, the source holds several entries; their conditions need not be identical. Equal values may be shown once.

40 compounds from the supplement of paper PMC11383364 can be followed below.

The assay concerns SUM149. Briefly: percent difference in area under dose-response curve of relative cell number, RPMI vs HPLM; higher = drug relatively more effective in HPLM than RPMI (negative = less effective in HPLM). The settings on record: treatment time: 72 h; dose range: 10-point, 1 nM to 20 µM; media compared: RPMI vs HPLM. Here is the method:
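SUM149 triple-negative breast cancer cells, 500 cells/well in 384-well plates, were grown in RPMI or human plasma-like medium (HPLM) with 5% dialyzed FBS. They were pin-transferred with an anticancer plus metabolic-inhibitor library in 10-point dose series (20 µM to 1 nM). After 72 h, cells were fixed, stained with bisbenzimide and counted by Acumen plate cytometry. The AUC of relative survival vs dose was computed per medium, and the percent difference in AUC between RPMI and HPLM is reported.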
With `CC/C(=C(\c1ccccc1)c1ccc(OCCN(C)C)cc1)c1ccccc1` [Tamoxifen_Citrate], the “percent difference in area under dose-response curve” value (“percent difference in area” for short) is -4.18%.

As to `O=C(/C=C/c1ccc2ccccc2n1)c1ccncc1`, the “percent difference in area” value came to 7.96%.

`O=C(Nc1c[nH]nc1-c1nc2ccc(CN3CCOCC3)cc2[nH]1)NC1CC1`: the “percent difference in area” value is -10.6%.

Take `CCC1=C[C@@H]2CN(C1)Cc1c([nH]c3ccccc13)[C@@](C(=O)OC)(c1cc3c(cc1OC)N(C)[C@H]1[C@@](O)(C(=O)OC)[C@H](OC(C)=O)[C@]4(CC)C=CCN5CC[C@]31[C@@H]54)C2` [Vinorelbine_Tartrate]: the “percent difference in area” value was -41%.

Turning to `CCCS(=O)(=O)Nc1ccc(F)c(C(=O)c2c[nH]c3ncc(-c4ccc(Cl)cc4)cc23)c1F` [Vemurafenib], the “percent difference in area” value was determined as 6.44%.

Regarding `Cc1cn(-c2cc(NC(=O)c3ccc(C)c(Nc4nccc(-c5cccnc5)n4)c3)cc(C(F)(F)F)c2)cn1` [Nilotinib], the “percent difference in area” value is -3.16%.

For the compound `CS(=O)(=O)N1CCN(Cc2cc3nc(-c4cccc5[nH]ncc45)nc(N4CCOCC4)c3s2)CC1`, the “percent difference in area” value is -4.07%.

In the case of `OC(c1cc(C(F)(F)F)nc2c(C(F)(F)F)cccc12)C1CCCCN1` (stereo not given) [Mefloquine], the “percent difference in area” value amounted to 3.47%.

As for `COC1=C2C[C@@H](C)C[C@H](OC)[C@H](O)[C@@H](C)/C=C(\C)[C@H](OC(N)=O)[C@@H](OC)/C=C\C=C(/C)C(=O)NC(=CC1=O)C2=O` [Geldanamycin], the “percent difference in area” value was -5.2%.

As to `N[C@H](C(=O)O)[C@@H]1CC(Cl)=NO1` [Acivicin], the “percent difference in area” value came out at 9.22%.

On to `c1cc(-c2cnn3cc(-c4ccc(OCCN5CCCCC5)cc4)cnc23)ccn1` [Dorsomorphin], for which the “percent difference in area” value was -2.35%.

Turning to `Cc1ccc(C(=O)N(CCCN)[C@@H](c2nc3cc(Cl)ccc3c(=O)n2Cc2ccccc2)C(C)C)cc1` [Ispinesib], the “percent difference in area” value is -43.4%.

With `CN1CCN(c2nc(C3=C(c4c[nH]c5ccccc45)C(=O)NC3=O)c3ccccc3n2)CC1` [Sotrastaurin], the “percent difference in area” value is 9.13%.

With `CC(=O)O[C@]1(C(C)=O)CC[C@H]2[C@@H]3C[C@H](C)C4=CC(=O)CC[C@]4(C)[C@H]3CC[C@@]21C` [Medroxyprogesterone_acetate], the “percent difference in area” value came out at 0.646%.

`Nc1ncn([C@@H]2O[C@H](CO)[C@@H](O)[C@H]2O)c(=O)n1` [Azacitidine]: the “percent difference in area” value was -13.8%.

For `FC(F)c1nc2ccccc2n1-c1nc(N2CCOCC2)nc(N2CCOCC2)n1`, the “percent difference in area” value is 1.79%.

Turning to `CCN1CCN(Cc2ccc(-c3cc4c(N[C@H](C)c5ccccc5)ncnc4[nH]3)cc2)CC1`, the “percent difference in area” value is -3.13%.

As to `O=c1cc(N2CCOCC2)oc2c(-c3cccc4c3sc3ccccc34)cccc12`, the “percent difference in area” value is -2.53%.

With `Cc1cccc(Nc2nc(-c3ccncc3)cs2)c1`, the “percent difference in area” value was -3.22%.

`O=C(CCCCCCCn1cc(-c2cccnc2)nn1)Nc1ccccc1-c1ccccc1`: the “percent difference in area” value amounted to 0.587%.

Consider `COC(=O)Nc1ccc(-c2nc(N3CCOCC3)c3cnn(C4CCN(C(=O)OC)CC4)c3n2)cc1`, for which the “percent difference in area” value turned out to be 0.775%.

As to `Cn1c(=O)c(F)c(Nc2ccc(I)cc2F)c2c(=O)n(C[C@@H](O)CO)cnc21`, the “percent difference in area” value was -12.9%.

As to `COc1cc2nccc(Oc3ccc(NC(=O)C4(C(=O)Nc5ccc(F)cc5)CC4)cc3)c2cc1OC` [Cabozantinib_malate], the “percent difference in area” value amounted to 13.2%.

With `Cc1cnc(-c2ccccc2C(C)C)nc1NCc1ccc(-n2ccnn2)cc1`, the “percent difference in area” value is -3.5%.

As for `Cc1cnc(-c2cnc(NCCNc3ccc(C#N)cn3)nc2-c2ccc(Cl)cc2Cl)[nH]1`, the “percent difference in area” value amounted to 7.14%.

Consider `CC1=C(/C=C/C(C)=C/C=C/C(C)=C\C(=O)O)C(C)(C)CCC1` [Isotretinoin], for which the “percent difference in area” value is -4.74%.

With `CN(C)CC[C@H](CSc1ccccc1)Nc1ccc(S(=O)(=O)NC(=O)c2ccc(N3CCN(Cc4ccccc4-c4ccc(Cl)cc4)CC3)cc2)cc1[N+](=O)[O-]`, the “percent difference in area” value is -4.67% and 1.88%.

Turning to `NC1(c2ccc(-c3nc4ccn5c(=O)[nH]nc5c4cc3-c3ccccc3)cc2)CCC1`, the “percent difference in area” value was 0.884%.

Regarding `Nc1ccccc1NC(=O)c1ccc(CNC(=O)OCc2cccnc2)cc1` [Entinostat], the “percent difference in area” value was -2.21%.

`COc1cc2ncnc(Nc3ccc(F)c(Cl)c3)c2cc1NC(=O)/C=C/CN1CCCCC1` [Dacomitinib]: the “percent difference in area” value is -9.71%.

As to `CCCCC[C@H](CC(=O)NO)C(=O)N[C@H](C(=O)N1CCC[C@H]1CO)C(C)C` [Actinonin], the “percent difference in area” value stood at 1.68%.

For the compound `C=CC(=O)N1CCC[C@@H](n2nc(-c3ccc(Oc4ccccc4)cc3)c3c(N)ncnc32)C1`, the “percent difference in area” value came to 7.26%.

With `O=C(NOC[C@H](O)CO)c1ccc(F)c(F)c1Nc1ccc(I)cc1F`, the “percent difference in area” value was -8.94%.

As for `O=c1[nH]cc(F)c(=O)[nH]1` [Adrucil], the “percent difference in area” value was determined as 1.58%.

Consider `CC(=O)N1CCN(c2ccc(OCC3COC(Cn4ccnc4)(c4ccc(Cl)cc4Cl)O3)cc2)CC1` (stereo not given) [Ketoconazole], for which the “percent difference in area” value was -8.22%.

On to `Nc1ccc(C(=O)Nc2cccc(-c3nc(N4CCOCC4)c4oc5ncccc5c4n3)c2)cn1`, for which the “percent difference in area” value amounted to 7.67%.

Regarding `O=C(/C=C/c1cccc(S(=O)(=O)Nc2ccccc2)c1)NO` [Belinostat], the “percent difference in area” value is -13%.

Regarding `CC(C)CC(=O)Nc1n[nH]c2c1CN(C(=O)C1CCN(C)CC1)C2(C)C`, the “percent difference in area” value was -18.5%.

With `COc1c(C)c2c(c(O)c1C/C=C(\C)CCC(=O)OCCN1CCOCC1)C(=O)OC2` [Mycophenolate_mofetil], the “percent difference in area” value is -4.5%.

On to `C=CCn1c(=O)c2cnc(Nc3ccc(N4CCN(C)CC4)cc3)nc2n1-c1cccc(C(C)(C)O)n1`, for which the “percent difference in area” value came out at 0.0373%.
